From PubChem BioAssay
PriA SSB inh = K. pneumoniae PriA-SSBct interaction inhibition; AID 1272365; inhibition, % at 33 µM; 0.6% of 430,000 active; AlphaScreen SSBct-PriA binding, biotinylated peptide; in the data active = inhibition mostly above about 37%, no sharp cut-off; inactive = mostly below about 20%;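 note: plate controls were negative control peptide for no effect and reference peptide for full effect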
PrPC surface inh = cell surface PrPC inhibition, primary TR-FRET screen; P04156; TR-FRET read-out; inhibition, % at 13.8 µM; 0.43% of 370,000 active; AID 720596; in the data active = inhibition above about 24%; note: 0% = median of the test wells and 100% = reference compound wells
Yp Topo-I inh = inhibitors of Yersinia pestis topoisomerase I; AID 504884; activity, % at 10 µM; 0.064% of 360,000 active; Y. pestis Topo-I cleavage product accumulation, plate reader; in the data active = activity above about 50%, passing the limit was not always enough
BJeLR viability = BJeLR cell viability loss; BJeLR (HRASV12) viability, CellTiter-Glo ATP luminescence, 48 h; inhibition, % (no concentration beside the values); 0.17% of 300,000 active; AID 1554; in the data active = inhibition above about 50%
PrP 5UTR inh = inhibition of PrP 5' UTR reporter expression; cell-based PrP 5' UTR mRNA reporter, plate reader; inhibition, % (concentration not given with the values); 0.35% of 340,000 active; AID 488862; in the data active = inhibition above about 52%; note: 0 = median of the neutral control wells
PfHsp40 rescue = rescue of PfHsp40-mediated yeast toxicity; growth rescue, % at 12.5 µM; 0.68% of 340,000 active; S. cerevisiae expressing PfHsp40, growth rescue, ATP luminescence; AID 504582; in the data active = growth rescue above about 28%, passing the limit was not always enough;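 note: yeast W303a lacking pdr1 and pdr3 grown in galactose medium; growth measured after three days at 30 °C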
PrPC confirm = confirmation of inhibitors of cell surface human prion protein; AID 743200; cell surface PrPC level, TR-FRET; 65% of 1,500 active; shares compounds with PrPC surface inh; inhibition, % at 13.8 µM; in the data active = inhibition above about 25%
LD9 tox = counter-screen for PrPc inhibitors: cytotoxicity in LD9 cells | AID 743201 | luminescence viability | inhibition, % at 13.8 µM | 29% of 1,500 active | shares compounds with PrPC surface inh; in the data active = inhibition above about 9.5%
Starred values were filed as active, the others as inactive. Sampled rows, rich in hits. Any-hit rate of the full collection: about 1.7%.

Results for O=C(c1ccoc1)N1CCC(n2ccnn2)CC1 ?
PriA SSB inh: 2

What do the screens show for `OC(CN1C2=NCCN2c2ccccc21)c1ccc2c(c1)OCO2` (stereo not given)?
PriA SSB inh: 10; PrPC surface inh: 53*; Yp Topo-I inh: 0; BJeLR viability: 0; PrP 5UTR inh: 1; PfHsp40 rescue: -1; PrPC confirm: 2; LD9 tox: 5

How did COC(=O)c1sccc1NC(=O)C1CC=CCC1C(=O)O (stereo not given) do in these assays?
PriA SSB inh: -4; PrPC surface inh: 97*; Yp Topo-I inh: -1; BJeLR viability: 0; PrP 5UTR inh: -13; PfHsp40 rescue: 0; PrPC confirm: 92*; LD9 tox: -1

How did CC(C)(Oc1ccc(Cl)cc1)C(=O)NCC1CCN(c2ccncc2)CC1 do in these assays?
PriA SSB inh: 10

What do the screens show for `COc1ccc(-c2noc(CSc3nc4[nH]ncc4c(=O)n3-c3ccc(F)c(F)c3)n2)cc1OC`?
PriA SSB inh: -2

What do the screens show for `O=C(O)[C@H]1CCCC[C@H]1C(=O)Nc1ccc(S(=O)(=O)N2CCCCC2)cc1`?
PriA SSB inh: -4; PrPC surface inh: -2; Yp Topo-I inh: 5; BJeLR viability: 4; PrP 5UTR inh: -19; PfHsp40 rescue: 0

How did CC(C)CCN1C(=O)C(C)(C)COc2ccc(NS(=O)(=O)Cc3cccc(Cl)c3)cc21 do in these assays?
PriA SSB inh: -14

How did N#Cc1c([N+](=O)[O-])cc([N+](=O)[O-])cc1S(=O)(=O)Cc1ccccc1 do in these assays?
PriA SSB inh: -18; PrPC surface inh: 42*; Yp Topo-I inh: -10; PrP 5UTR inh: -30; PfHsp40 rescue: 17; PrPC confirm: 84*; LD9 tox: 98*

How did COc1ccc2c(CC(=O)Nc3ncc(C)s3)coc2c1 do in these assays?
PriA SSB inh: -4; PrPC surface inh: 29*; Yp Topo-I inh: -8; BJeLR viability: 3; PrP 5UTR inh: -95; PfHsp40 rescue: 0; PrPC confirm: 35*; LD9 tox: 7

Results for O=C(Nc1ccc(Br)cn1)c1ccc(Br)s1 ?
PriA SSB inh: -9; PrPC surface inh: 28*; Yp Topo-I inh: -6; BJeLR viability: 7; PrP 5UTR inh: -82; PfHsp40 rescue: 1; PrPC confirm: 44*; LD9 tox: -3

What do the screens show for `c1ccc(Nc2ccnc(Nc3ccccc3)n2)cc1`?
PriA SSB inh: -2; PrPC surface inh: -3; Yp Topo-I inh: -11; BJeLR viability: 13; PrP 5UTR inh: -99; PfHsp40 rescue: 1

What do the screens show for `COc1ccc(C(=O)NNC(=O)CSc2ccccc2)cc1`?
PriA SSB inh: -2; PrPC surface inh: 4; Yp Topo-I inh: 9; BJeLR viability: 6; PrP 5UTR inh: -16; PfHsp40 rescue: 0

Results for CCOC(=O)C1=NN(C(=O)c2ccc(OC)cc2)C(O)(c2ccc(Cl)cc2)C1 (stereo not given) ?
PriA SSB inh: -1; PrPC surface inh: 3; Yp Topo-I inh: 25; BJeLR viability: 3; PrP 5UTR inh: -27; PfHsp40 rescue: 1

How did CCCN1CCCc2cc(CCNC(=O)CCc3ccccc3)ccc21 do in these assays?
PriA SSB inh: 62

What do the screens show for `CC(C)(C)c1csc(NC(=O)CCc2ccccc2)n1`?
PriA SSB inh: -35; PrPC surface inh: 26*; Yp Topo-I inh: 0; BJeLR viability: -1; PrP 5UTR inh: -27; PfHsp40 rescue: 2; PrPC confirm: 19; LD9 tox: -8

Results for CCOC(=O)c1sc(Nc2nc3c(OC)cccc3s2)cc1C ?
PriA SSB inh: -13; PrPC surface inh: 40*; Yp Topo-I inh: -11; BJeLR viability: -11; PrP 5UTR inh: -17; PfHsp40 rescue: 1; PrPC confirm: 48*; LD9 tox: -7

How did Cc1nc2ccc(F)cc2cc1C(=O)O do in these assays?
PriA SSB inh: -5

How did CC(C)c1nc(SCC(=O)Nc2ccc(N(C)C)cc2)c2ccccc2n1 do in these assays?
PriA SSB inh: 2; PrPC surface inh: 79*; Yp Topo-I inh: 5; BJeLR viability: -2; PrP 5UTR inh: -38; PfHsp40 rescue: 0; PrPC confirm: 93*; LD9 tox: -5

What do the screens show for `Nc1nnc(SCc2nc3scc(-c4ccccc4)c3c(=O)[nH]2)s1`?
PriA SSB inh: -13; PrPC surface inh: 26*; Yp Topo-I inh: -2; BJeLR viability: 10; PrP 5UTR inh: -16; PfHsp40 rescue: -1; PrPC confirm: 53*; LD9 tox: 3

How did COc1ccc(C2SCCN2C(=O)c2ccc(Cl)s2)cc1 (stereo not given) do in these assays?
PriA SSB inh: -4

How did CCCCNC(=O)c1ccc(-n2ccnc2SCC(=O)Nc2ccc(F)cc2Cl)cc1 do in these assays?
PriA SSB inh: 23

What do the screens show for `CCCc1nnsc1C(=O)NCc1ccc(C(=O)c2cccs2)s1`?
PriA SSB inh: -6

How did NC(=NOC(=O)c1ccc(Br)o1)c1ccccn1 do in these assays?
PriA SSB inh: -6

Results for O=C(Nc1ccccc1)Nc1cc(OCC(F)(F)F)cc(OCC(F)(F)F)c1 ?
PriA SSB inh: -28; PrPC surface inh: 38*; Yp Topo-I inh: -18; BJeLR viability: 24; PrP 5UTR inh: -12; PfHsp40 rescue: 2; PrPC confirm: 28*; LD9 tox: 14*

Results for Cc1ccc(C)c(NC(=O)c2nnn(Cc3ccccc3)c2N)c1 ?
PriA SSB inh: -13; PrPC surface inh: 27*; Yp Topo-I inh: 8; BJeLR viability: 11; PrP 5UTR inh: -24; PfHsp40 rescue: 1; PrPC confirm: 21; LD9 tox: -1

Results for Cc1nc(-c2ccc(S(=O)(=O)Nc3ccc(Br)cc3Cl)s2)cs1 ?
PriA SSB inh: -10; PrPC surface inh: 37*; Yp Topo-I inh: 15; BJeLR viability: 1; PrP 5UTR inh: -16; PfHsp40 rescue: 26*; PrPC confirm: 53*; LD9 tox: -2

What do the screens show for `NC(=O)NN=Cc1c(O)ccc2oc3c(c12)CCCC3`?
PriA SSB inh: 4

Results for Cc1cc(Cl)ccc1NC(=O)CSc1cccc2cccnc12 ?
PriA SSB inh: 47

How did CCC(C(=O)O)n1cnc2scc(-c3ccc(C)c(C)c3)c2c1=O (stereo not given) do in these assays?
PriA SSB inh: 2; PrPC surface inh: 0; Yp Topo-I inh: -1; BJeLR viability: -4; PrP 5UTR inh: 3; PfHsp40 rescue: -2

How did CC(=O)c1ccc(NC(=O)Nc2ccc(Cl)cc2)cc1 do in these assays?
PriA SSB inh: -8; PrPC surface inh: 28*; Yp Topo-I inh: 5; BJeLR viability: 7; PrP 5UTR inh: -131; PfHsp40 rescue: 1; PrPC confirm: 24; LD9 tox: 1
